For some assays here: Potency and affinity values are given separately.

The target of experiment [1] is T1, Methionyl-tRNA synthetase, putative (Leishmania donovani (strain BPK282A1)) (UniProt E9BF75).
T1 sequence (whole entry): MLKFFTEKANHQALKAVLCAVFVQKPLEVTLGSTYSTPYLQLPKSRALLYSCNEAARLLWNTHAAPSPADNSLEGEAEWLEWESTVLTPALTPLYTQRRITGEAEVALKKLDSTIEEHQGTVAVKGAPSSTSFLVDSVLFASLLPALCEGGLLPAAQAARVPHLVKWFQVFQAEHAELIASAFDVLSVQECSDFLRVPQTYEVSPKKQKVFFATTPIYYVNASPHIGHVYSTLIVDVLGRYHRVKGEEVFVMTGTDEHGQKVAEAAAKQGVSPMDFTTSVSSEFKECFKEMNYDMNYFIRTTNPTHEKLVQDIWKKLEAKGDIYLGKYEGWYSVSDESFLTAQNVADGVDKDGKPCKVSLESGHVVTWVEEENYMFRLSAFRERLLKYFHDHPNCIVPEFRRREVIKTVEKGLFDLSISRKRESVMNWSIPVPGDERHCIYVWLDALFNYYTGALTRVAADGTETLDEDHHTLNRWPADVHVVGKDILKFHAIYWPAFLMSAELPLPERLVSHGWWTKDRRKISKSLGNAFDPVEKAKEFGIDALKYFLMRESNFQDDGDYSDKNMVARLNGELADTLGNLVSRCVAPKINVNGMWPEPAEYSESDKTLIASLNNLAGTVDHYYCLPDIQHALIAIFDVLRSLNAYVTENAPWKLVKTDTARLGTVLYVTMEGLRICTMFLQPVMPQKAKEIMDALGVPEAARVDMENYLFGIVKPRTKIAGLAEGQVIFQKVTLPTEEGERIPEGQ
The experiment can be described thus: Leishmania donovani Methionine tRNA synthetase (LdMetRS):v7. Dose response assay. The arrangement: conc 80 nM, time 150 minutes. In kind it is functional.

Experiment [2] addresses Protein translocase subunit SecA (Escherichia coli (strain K12)) (UniProt P10408). The experiment can be described thus: Assay to Identify E. coli SecA ATPase Inhibitors. It is filed as functional. The arrangement: scale not given: direction of the effect not stated beside the values. Particulars: 30 µM.
Experiment [3] addresses T2, Ubiquitin-activating enzyme e1, putative (Leishmania donovani (strain BPK282A1)) (UniProt E9BSI1).
T2 sequence (whole entry): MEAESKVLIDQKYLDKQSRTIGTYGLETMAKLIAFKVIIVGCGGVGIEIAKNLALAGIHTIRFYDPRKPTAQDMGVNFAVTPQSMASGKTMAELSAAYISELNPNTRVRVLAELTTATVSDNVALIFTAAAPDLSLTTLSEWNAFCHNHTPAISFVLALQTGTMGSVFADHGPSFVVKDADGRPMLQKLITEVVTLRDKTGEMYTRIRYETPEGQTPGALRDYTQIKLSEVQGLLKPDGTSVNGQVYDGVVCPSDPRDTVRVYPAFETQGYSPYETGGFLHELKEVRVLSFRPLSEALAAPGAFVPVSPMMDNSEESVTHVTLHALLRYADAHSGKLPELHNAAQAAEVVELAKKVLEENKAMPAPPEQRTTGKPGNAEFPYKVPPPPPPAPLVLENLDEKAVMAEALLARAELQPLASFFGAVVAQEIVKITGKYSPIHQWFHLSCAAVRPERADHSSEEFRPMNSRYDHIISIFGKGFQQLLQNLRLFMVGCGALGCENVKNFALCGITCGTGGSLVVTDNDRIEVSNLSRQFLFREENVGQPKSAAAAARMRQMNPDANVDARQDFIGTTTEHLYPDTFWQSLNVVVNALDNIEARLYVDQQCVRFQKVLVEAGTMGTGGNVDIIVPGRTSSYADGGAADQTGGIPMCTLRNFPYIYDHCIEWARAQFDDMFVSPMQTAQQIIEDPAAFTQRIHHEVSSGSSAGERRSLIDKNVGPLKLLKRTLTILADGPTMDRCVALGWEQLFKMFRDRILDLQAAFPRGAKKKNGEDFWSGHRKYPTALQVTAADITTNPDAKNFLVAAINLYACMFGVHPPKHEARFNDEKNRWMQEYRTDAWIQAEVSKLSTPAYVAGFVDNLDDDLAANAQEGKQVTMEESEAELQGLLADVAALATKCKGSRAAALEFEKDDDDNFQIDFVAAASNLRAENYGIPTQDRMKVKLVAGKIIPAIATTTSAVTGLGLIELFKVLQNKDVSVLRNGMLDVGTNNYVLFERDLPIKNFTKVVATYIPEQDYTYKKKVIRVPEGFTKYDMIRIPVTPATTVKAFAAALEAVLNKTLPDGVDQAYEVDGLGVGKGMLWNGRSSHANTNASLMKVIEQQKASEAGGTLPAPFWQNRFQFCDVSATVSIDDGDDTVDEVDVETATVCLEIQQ
The experiment can be described thus: Leishmania donovani Ubiquitin Activating Enzyme (LdE1). In kind it is functional. On the set-up: scale not given: direction of the effect not stated beside the values. Particulars: 30 µM.

Experiment [4] deals with AMP-activated protein kinase, AMPK (Homo sapiens) (UniProt P54646+O43741+P54619+Q9UGJ0+Q9Y478+Q13131+Q9UGI9). The experiment can be described thus: AMP-dependent Kinase enzyme assay. An in vitro enzyme assay that detects ADP turnover that is directly proportional to AMPK activity. This uses naive AMPK that is activated during the assay with MK-8722. In kind it is functional. On the set-up: scale not given: direction of the effect not stated beside the values. As to conditions: 30 µM.

Experiment [5] addresses Sialic acid-binding Ig-like lectin 9 (Homo sapiens) (UniProt Q9Y336). Nature of the experiment: Hs-Siglec9 ALPHAscreen SOP 20170721. On the set-up: scale not given: direction of the effect not stated beside the values. As to conditions: 10 µM. A general note: Alpha assays give light when donor and acceptor beads are brought close together.
In a further experiment the test system is Trypanosoma cruzi. The experiment can be described thus: Trypanosoma cruzi phosphomannomutase and mannose-1-phosphate guanylyltransferase assay. It is filed as functional. The arrangement: scale not given: direction of the effect not stated beside the values. As to conditions: 10 µM.
Experiment [6] has as its target T3, Arginase-2, mitochondrial (Homo sapiens) (UniProt P78540).
T3 sequence (whole entry): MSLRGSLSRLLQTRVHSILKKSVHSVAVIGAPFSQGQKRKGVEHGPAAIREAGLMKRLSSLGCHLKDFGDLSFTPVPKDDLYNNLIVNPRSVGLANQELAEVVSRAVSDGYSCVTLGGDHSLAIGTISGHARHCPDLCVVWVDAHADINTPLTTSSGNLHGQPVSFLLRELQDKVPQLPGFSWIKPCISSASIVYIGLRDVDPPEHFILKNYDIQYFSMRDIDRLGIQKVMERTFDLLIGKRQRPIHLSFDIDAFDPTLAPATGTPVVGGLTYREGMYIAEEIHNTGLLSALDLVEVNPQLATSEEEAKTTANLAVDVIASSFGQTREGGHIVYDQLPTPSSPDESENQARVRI
The experiment can be described thus: in vitro enzyme assay to detect the production of urea directly proportional to the activity of Arginase II. It is filed as functional. On the set-up: scale not given: in the data most compounds retested in dose-response had high values. As to conditions: 33.3 µM.

The target in experiment [7] is T4, Proteasome subunit beta (Trypanosoma cruzi) (UniProt O96673).
T4 sequence (whole entry): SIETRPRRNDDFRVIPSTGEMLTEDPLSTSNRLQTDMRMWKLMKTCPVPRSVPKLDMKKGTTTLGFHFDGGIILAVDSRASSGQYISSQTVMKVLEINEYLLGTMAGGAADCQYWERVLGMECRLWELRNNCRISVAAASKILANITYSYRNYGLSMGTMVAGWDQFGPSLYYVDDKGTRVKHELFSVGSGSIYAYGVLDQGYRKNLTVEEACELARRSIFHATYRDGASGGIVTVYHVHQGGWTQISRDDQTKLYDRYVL
The experiment can be described thus: Trypanosoma cruzi proteasome chymotrypsin-like activity (TcProtChymo) assay. Particulars: 9.37 µM. In kind it is functional. On the set-up: scale not given: in the data most compounds retested in dose-response had high values.

A further experiment is filed under the species Homo sapiens. The experiment can be described thus: To identify inhibition of the IFN signalling (Jak-Stat) pathway via expression of an eGFP reporter gene under the control of an IFN-stimulated response element (ISRE) containing MxA promoter. In kind it is functional. On the set-up: scale not given: direction of the effect not stated beside the values. Particulars: 30 µM.

The target of experiment [8] is T5, Tyrosyl-tRNA synthetase, putative (Trypanosoma cruzi (strain CL Brener)) (UniProt Q4DSP6).
T5 sequence (whole entry): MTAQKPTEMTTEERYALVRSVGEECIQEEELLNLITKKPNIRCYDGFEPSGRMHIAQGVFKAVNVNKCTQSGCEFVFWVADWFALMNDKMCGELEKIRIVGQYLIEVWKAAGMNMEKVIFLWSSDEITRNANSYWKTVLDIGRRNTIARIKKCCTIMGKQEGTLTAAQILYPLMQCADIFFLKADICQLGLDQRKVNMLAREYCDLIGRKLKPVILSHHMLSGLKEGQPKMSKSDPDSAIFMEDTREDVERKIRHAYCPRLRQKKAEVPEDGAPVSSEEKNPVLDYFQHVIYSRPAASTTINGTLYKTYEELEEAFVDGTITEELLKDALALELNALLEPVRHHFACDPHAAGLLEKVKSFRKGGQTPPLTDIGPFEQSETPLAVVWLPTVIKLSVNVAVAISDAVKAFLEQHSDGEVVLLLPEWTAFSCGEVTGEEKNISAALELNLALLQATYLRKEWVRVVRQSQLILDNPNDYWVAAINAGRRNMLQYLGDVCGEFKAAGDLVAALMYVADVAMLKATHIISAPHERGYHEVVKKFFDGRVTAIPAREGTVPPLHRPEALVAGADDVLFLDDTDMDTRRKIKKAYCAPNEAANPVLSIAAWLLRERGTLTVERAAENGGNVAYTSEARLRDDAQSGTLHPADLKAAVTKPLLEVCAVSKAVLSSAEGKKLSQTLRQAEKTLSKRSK
The experiment can be described thus: Trypanosoma cruzi tyrosyl tRNA synthetase (TcYRS) _High Tyrosine SOP. In kind it is functional. On the set-up: scale not given: in the data most compounds retested in dose-response had high values. Particulars: 30 µM.

Experiment [9] has as its target T5, Tyrosyl-tRNA synthetase, putative (Trypanosoma cruzi (strain CL Brener)). The experiment can be described thus: Trypanosoma cruzi tyrosyl tRNA synthetase (TcYRS) SOP. It is filed as functional. On the set-up: scale not given: direction of the effect not stated beside the values. As to conditions: 30 µM.
For experiment [10], the target named is Chromo domain-containing protein 1 (Saccharomyces cerevisiae (strain ATCC 204508 / S288c) (Baker's yeast)) (UniProt P32657). Nature of the experiment: ScCHD-1 Enzyme Inhibition Assay. Particulars: 30 µM. It is filed as functional. On the set-up: scale not given: in the data most compounds retested in dose-response had high values.
Chain of Chromo domain-containing protein 1 (Saccharomyces cerevisiae (strain ATCC 204508 / S288c) (Baker's yeast)) (P32657 whole entry, the tested form may be a part): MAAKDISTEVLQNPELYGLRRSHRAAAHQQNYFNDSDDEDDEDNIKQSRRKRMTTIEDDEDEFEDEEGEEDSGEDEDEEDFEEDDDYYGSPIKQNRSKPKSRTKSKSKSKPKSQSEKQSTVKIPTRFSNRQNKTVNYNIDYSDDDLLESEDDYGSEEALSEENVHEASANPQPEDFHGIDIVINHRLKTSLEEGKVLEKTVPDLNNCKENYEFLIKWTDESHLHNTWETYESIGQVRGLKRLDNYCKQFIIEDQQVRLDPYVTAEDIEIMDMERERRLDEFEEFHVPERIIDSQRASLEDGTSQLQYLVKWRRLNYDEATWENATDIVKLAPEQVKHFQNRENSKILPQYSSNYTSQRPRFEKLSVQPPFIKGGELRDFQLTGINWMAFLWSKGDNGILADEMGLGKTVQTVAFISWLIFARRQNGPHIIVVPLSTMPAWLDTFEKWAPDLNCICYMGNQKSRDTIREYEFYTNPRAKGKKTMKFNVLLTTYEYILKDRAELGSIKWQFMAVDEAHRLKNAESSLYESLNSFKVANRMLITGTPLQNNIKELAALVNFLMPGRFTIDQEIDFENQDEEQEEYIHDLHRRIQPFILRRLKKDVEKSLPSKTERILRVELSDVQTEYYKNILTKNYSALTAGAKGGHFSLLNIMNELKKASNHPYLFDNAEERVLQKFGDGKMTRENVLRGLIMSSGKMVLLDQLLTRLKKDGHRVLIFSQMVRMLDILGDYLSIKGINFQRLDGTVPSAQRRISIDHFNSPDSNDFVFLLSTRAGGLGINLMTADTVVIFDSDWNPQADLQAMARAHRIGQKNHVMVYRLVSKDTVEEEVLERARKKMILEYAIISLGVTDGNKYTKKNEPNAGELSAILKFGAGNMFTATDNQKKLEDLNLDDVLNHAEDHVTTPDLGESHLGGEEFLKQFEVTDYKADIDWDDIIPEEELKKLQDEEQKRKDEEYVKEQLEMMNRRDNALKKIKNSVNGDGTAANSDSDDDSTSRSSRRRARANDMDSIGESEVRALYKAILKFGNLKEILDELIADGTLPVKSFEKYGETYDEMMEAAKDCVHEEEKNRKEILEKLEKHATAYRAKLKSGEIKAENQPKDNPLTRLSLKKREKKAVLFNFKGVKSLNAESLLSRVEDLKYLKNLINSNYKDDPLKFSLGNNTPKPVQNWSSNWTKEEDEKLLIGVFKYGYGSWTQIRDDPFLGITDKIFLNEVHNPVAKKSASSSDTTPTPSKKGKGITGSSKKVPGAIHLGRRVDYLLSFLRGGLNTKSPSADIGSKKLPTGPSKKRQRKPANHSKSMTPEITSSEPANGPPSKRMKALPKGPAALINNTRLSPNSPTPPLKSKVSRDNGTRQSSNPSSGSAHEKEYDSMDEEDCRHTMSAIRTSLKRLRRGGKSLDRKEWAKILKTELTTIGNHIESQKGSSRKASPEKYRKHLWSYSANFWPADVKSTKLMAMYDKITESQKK

Chain of Sialic acid-binding Ig-like lectin 9 (Homo sapiens) (Q9Y336 whole entry): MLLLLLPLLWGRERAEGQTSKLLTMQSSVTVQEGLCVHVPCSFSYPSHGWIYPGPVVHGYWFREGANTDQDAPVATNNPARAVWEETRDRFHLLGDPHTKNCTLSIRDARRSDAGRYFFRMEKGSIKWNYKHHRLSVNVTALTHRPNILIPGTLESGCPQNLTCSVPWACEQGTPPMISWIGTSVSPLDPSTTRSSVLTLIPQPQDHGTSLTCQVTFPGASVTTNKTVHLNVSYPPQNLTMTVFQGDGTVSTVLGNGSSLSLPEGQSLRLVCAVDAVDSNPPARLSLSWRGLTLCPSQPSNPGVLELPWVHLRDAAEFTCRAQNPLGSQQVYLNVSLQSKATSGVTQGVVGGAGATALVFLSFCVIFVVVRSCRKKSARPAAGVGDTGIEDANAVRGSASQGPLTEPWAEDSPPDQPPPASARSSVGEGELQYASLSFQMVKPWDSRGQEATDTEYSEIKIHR
Chain of Protein translocase subunit SecA (Escherichia coli (strain K12)) (P10408 whole entry): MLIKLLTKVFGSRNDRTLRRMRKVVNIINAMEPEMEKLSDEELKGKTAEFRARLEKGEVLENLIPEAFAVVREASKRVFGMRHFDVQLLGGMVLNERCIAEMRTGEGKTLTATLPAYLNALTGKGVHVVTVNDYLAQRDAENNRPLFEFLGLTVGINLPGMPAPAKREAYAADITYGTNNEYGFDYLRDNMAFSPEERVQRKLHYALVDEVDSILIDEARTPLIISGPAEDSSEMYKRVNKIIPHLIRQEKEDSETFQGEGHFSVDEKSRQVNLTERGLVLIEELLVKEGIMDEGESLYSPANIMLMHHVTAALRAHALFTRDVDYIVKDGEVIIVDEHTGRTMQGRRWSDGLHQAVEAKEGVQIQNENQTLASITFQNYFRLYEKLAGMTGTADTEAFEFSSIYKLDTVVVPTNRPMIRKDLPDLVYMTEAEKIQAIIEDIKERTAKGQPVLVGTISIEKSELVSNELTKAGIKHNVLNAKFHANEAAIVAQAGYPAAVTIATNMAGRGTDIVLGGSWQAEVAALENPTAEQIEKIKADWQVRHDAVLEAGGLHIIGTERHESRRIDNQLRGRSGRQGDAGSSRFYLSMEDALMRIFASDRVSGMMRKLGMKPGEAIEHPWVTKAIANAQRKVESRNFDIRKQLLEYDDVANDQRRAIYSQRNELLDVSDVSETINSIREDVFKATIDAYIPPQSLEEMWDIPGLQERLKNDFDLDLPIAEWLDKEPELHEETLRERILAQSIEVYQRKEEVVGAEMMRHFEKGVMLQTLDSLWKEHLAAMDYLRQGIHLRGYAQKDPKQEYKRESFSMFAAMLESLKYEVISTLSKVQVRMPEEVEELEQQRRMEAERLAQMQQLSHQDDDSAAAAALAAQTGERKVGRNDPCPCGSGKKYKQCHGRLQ

`CS(=O)(=O)N1CCN(c2ccc3ccc(C(=O)NC4CC4)cn23)CC1`: the PXC50 was found to be 4.71 in experiment [1] (BOTTOM 0.676888483, HILLSLOPE 1.632295337, MAX_EFFECT 62.22222222, TOP 67.77025413); 4.89 in experiment [1] (BOTTOM 0.960464126, HILLSLOPE 4.237364112, MAX_EFFECT 56.37583893, TOP 52.03393569); 4.97 in [1] (BOTTOM 1.708048652, HILLSLOPE 3.091987727, MAX_EFFECT 59.02777778, TOP 55.32905726); 4.98 in experiment [1] (BOTTOM 3.037239637, HILLSLOPE 2.011804467, MAX_EFFECT 63.24110672, TOP 62.63598189); 4.26 in experiment [1] (BOTTOM -1.02344126, HILLSLOPE 1.263595064, MAX_EFFECT 66.72443674, TOP 100.0).

In the case of `CN(CC1CC1)c1ccc2ccc(C(=O)NCCc3ccccc3)cn12`, the PXC50 in experiment [1] (BOTTOM 0.351029795, HILLSLOPE 1.115089004, MAX_EFFECT 62.13151927, TOP 107.5835515) is 4.12; in [1] (BOTTOM 1.92078188, HILLSLOPE 1.430695014, MAX_EFFECT 75.69444444, TOP 86.56449287), 4.61; in experiment [1] (BOTTOM 2.657056439, HILLSLOPE 1.351512964, MAX_EFFECT 68.11091854, TOP 100.0), 4.19; in experiment [1] (BOTTOM -1.049582542, HILLSLOPE 1.242411624, MAX_EFFECT 75.16778523, TOP 98.82108854), 4.43; in experiment [1] (MAX_EFFECT 50.8411215) it was less than 4.

Consider `Fc1cccc(N2C[C@H]3CCN(c4cccnc4)C[C@H]3C2)c1`, for which the PXC50 in experiment [1] (MAX_EFFECT 35.84229391), in experiment [1] (MAX_EFFECT 42.57425743) and in experiment [1] (MAX_EFFECT 45.65217391) was less than 4 throughout. The Percent Effect is -5.24% in experiment [2]; -27% in experiment [3]; 0.0628% in experiment [4]; -4.58% in experiment [5]; -1.95% in the experiment on Trypanosoma cruzi; -1.67% in experiment [6]. In addition, the Percent Effect in [7] was 9.38%; in the experiment listed under Homo sapiens, 31.8%; in [8] it was 23.8%; in [9] it was 25.6%; in [10], 3.63%.

In the case of `Oc1ccc(N(CCc2ccccc2)CCn2cncn2)cc1`, the PXC50 in [1] (BOTTOM 3.490457709, HILLSLOPE 3.448426001, MAX_EFFECT 80.53691275, TOP 87.69859371) is 4.3; in [1] (BOTTOM 4.951266088, HILLSLOPE 3.910237354, MAX_EFFECT 63.19444444, TOP 100.0), 4.05; in experiment [1] (MAX_EFFECT 6.53907496), less than 4; in experiment [1] (MAX_EFFECT 12.85988484), less than 4; in experiment [1] (MAX_EFFECT 66.72443674), less than 4.

The record behind these values is ChEMBL document CHEMBL3988442, “University of Dundee, Small-Polar-MMV Screening Library” (2021).
